# Results published in PubChem BioAssay AID2078 (The Scripps Research Institute Molecular Screening Center, 2009).
# Calls of active or inactive are those of the source. The rule behind the calls is not given here.
# Test: STAT3 inhibitors, late-stage profile, late-stage follow-up, cell-based, STAT1 panel, qPCR, cytotoxicity (AID 2078)
# Conditions: STAT3/STAT1 inhibition panel, cell reporter assay, Quantitative PCR; qPCR mRNA fold change, at 10 µM, stronger effect = lower value
smiles,measurement,value
c1ccc(CC2CCN(c3ncnc4sccc34)CC2)cc1,fold change,0.68
same,outcome,active; probe
